As usually defined, the AC50 is the concentration giving half of the maximal activity seen.

Values joined by “and” are separate entries in the source; they are usually repeats but may differ in a detail not shown here. Equal values may be shown once. Where a structure was tested more than once in an assay, its records may differ in their call. Active and inactive are the calls of the source. How the source made its calls: active means hit-call score of the fitted dose curve at least 0.9, where 1 is the maximum; inactive means score below 0.9.

The nature of this experiment: APR_HepG2_CellLoss_72hr: Apredica 72-hour HepG2 Assay for Cell Loss (AID 2282915). As to conditions: high-content imaging. The method, then: APR_HepG2_72hr is a cell-based, multiplexed-readout assay that uses HepG2, a human liver cell line, with measurements taken at 72 hours after chemical dosing in a 384-well plate.APR_HepG2_CellLoss_72hr is one of 10 assay component(s) measured or calculated from the APR_HepG2_72hr assay. It is designed to make measurements of cell number, a form of viability reporter, as detected with fluorescence intensity signals by HCS Fluorescent Imaging technology.Data from the assay component APR_HepG2_CellLoss_72hr was analyzed into 1 assay endpoint. This assay endpoint, APR_HepG2_CellLoss_72hr, was analyzed with bidirectional fitting relative to DMSO as the negative control and baseline of activity. Using a type of viability reporter, measures of all nuclear dna for gain or loss-of-signal activity can be used to understand the viability at the cellular-level. Furthermore, this assay endpoint can be referred to as a secondary readout, because this assay has produced multiple assay endpoints where this one serves a viability function. To generalize the intended target to other relatable targets, this assay endpoint is annotated to the cell cycle intended target family, where the subfamily is proliferation.
Cells were treated with dimethyl sulfoxide (DMSO) as a solvent control at a final concentration of 0.5% v/v or with compounds in DMSO with a resulting final DMSO concentration of 0.5% v/v. Compound treatment was done at concentrations of 0.39, 0.78, 1.56, 3.12, 6.24, 12.5, 25, 50, 100, and 200 uM in duplicate on each plate. Cells were treated with compounds for 1, 24, or 72 hr. Carbonyl […] m-chloro-phenylhydrazone (CCCP) and taxol were used as positive controls for mitochondrial function and cytoskeletal stability, respectively; DMSO served as the negative control for this experiment. Cells were fixed by the direct addition of 50 uL formaldehyde in Hank's Balanced Salt Solution (HBSS) to a final concentration of 3.7%. After incubation in the fixation medium for 30 min at room temperature (293-298 K), cells were rinsed twice with HBSS and treated with cell permeabilization buffer (16 uL of 0.5% Triton X-100) for 10 min at room temperature (293-298 K) before labeling. For mitochondrial membrane potential and mitochondrial measurements, pre-fixed cells were incubated with 50 uL of MitoTracker Red CMXRos (Invitrogen) at a concentration of 250 nM for 30 min before fixation. In the remaining cases, post-fixed cells were labeled by incubation with a multiplexed mixture of primary antibodies in HBSS for 60 min at room temperature (293-298 K) to detect immunoreactivity of c-Jun (1:500), phospho-histone H3 (1:100), phospho-histone H2A.x (1:200), p53 (1:400), alpha-tubulin (1:200) and Hoechst 33342 (2 ug/mL). Cells were labeled for multiplexed imaging on two separate plates: a) Hoechst 33342, MitoTracker Red, phospho-histone H3, and alpha-tubulin, and b) Hoechst 33342, phospho-histone H2A.x, and c-Jun. A final rinse with HBSS (50 uL) was performed before analysis. The primary and secondary antibodies for the proteins were phospho-histone H3 (rabbit anti-phospho-histone H3 and FITC-donkey anti-rabbit IgG), phospho-histone H2A.x (mouse anti-phospho-histone H2A.x and FITC-donkey anti-mouse IgG), c-Jun (rabbit anti-phospho-c-Jun and Cy3-donkey anti-rabbit IgG), p53 (sheep anti-p53 and Cy5-donkey anti-sheep IgG), alpha-tubulin (mouse anti-alpha-tubulin and Cy5-donkey anti-mouse IgG). These antibodies are available as the CellCiphr HepG2 assay kit (Millipore).Digital images of each well were captured using a Cellomics ArrayScan VTI (Thermo Scientific Cellomics) (0.8 NA objective, 0.63x optical coupler, and XF-93 filter set) at 20x magnification. The images were acquired using the autofocus feature of the ArrayScan instrument, which entails the following steps. First, the camera focuses on channel 1 (Hoechst 33342), where nuclei are identified. Second, a Z offset of 1 um is used for capturing mitochondria (MitoTracker Red). […]
In the case of `O=C(O)COc1ccc(Cl)cc1Cl`, the molecule was called inactive.
The same measure, in the same setting: under `O=C(O)CCCOc1ccc(Cl)cc1Cl` stands “inactive”.
Consider `COP(=O)(OC)OC=C(Cl)Cl`, for which the AC50 was 78 µM (active).
As to `CNC(=O)Oc1ccccc1OC(C)C`, the outcome was inactive.
With `O=S1OCC2C(CO1)C1(Cl)C(Cl)=C(Cl)C2(Cl)C1(Cl)Cl` (stereo not given), the AC50 is 100 µM (active).
`ClC1C(Cl)C(Cl)C(Cl)C(Cl)C1Cl` (stereo not given): the AC50 was 57.2 µM (active) and the result was inactive.
Regarding `CCOCN(C(=O)CCl)c1c(C)cccc1CC`, the AC50 is 9.99 µM (active).
With `OCCOc1ccccc1`, the outcome was inactive.
For `Oc1ccc(Cl)cc1Cc1ccccc1`, the AC50 was 70 µM (active) [middle of 6 runs] and the call was inactive.
For the molecule `CNC(=O)Oc1cccc(N=CN(C)C)c1`, the AC50 is 96.5 µM (active).
`CC(C)OC(=O)Nc1cccc(Cl)c1`: the molecule was classed as inactive.
In the case of `CCOC1Oc2ccc(OS(C)(=O)=O)cc2C1(C)C` (stereo not given), the AC50 is 46.1 µM (active).
The same measure, in the same setting: in the case of `Clc1ccccc1-c1nnc(-c2ccccc2Cl)nn1` it was 39.7 µM (active); in that of `CCCN(CCC)c1c([N+](=O)[O-])cc(C(F)(F)F)cc1[N+](=O)[O-]`, 109 µM (active).
`O=[N+]([O-])/N=C1\NCCN1Cc1ccc(Cl)nc1`: the molecule was called inactive.
Same read-out and setting: in the case of `COP(=S)(OC)Oc1ccc([N+](=O)[O-])cc1` it was “inactive”.
The same measure, in the same setting: in the case of `O=C(NC(=O)c1c(F)cccc1F)Nc1ccc(OC(F)(F)C(F)OC(F)(F)F)c(Cl)c1` (stereo not given) it was “inactive”.
On to `CC(C)(C)C(O)C(Oc1ccc(Cl)cc1)n1cncn1` (stereo not given), for which the result was inactive; the AC50 was 90.5 µM (active) and 96.3 µM (active) and 36.1 µM (active).
Regarding `CCN(CC)C(=O)SCc1ccc(Cl)cc1`, the molecule was classed as inactive.
As for `COC(=O)c1ccccc1S(=O)(=O)NC(=O)N(C)c1nc(C)nc(OC)n1`, the molecule was classed as inactive.
Regarding `CC(C)N(C(=O)COc1nnc(C(F)(F)F)s1)c1ccc(F)cc1`, the AC50 is 37.6 µM (active).
For `COc1cc(OC)nc(NC(=O)NS(=O)(=O)c2cc(NC=O)ccc2C(=O)N(C)C)n1`, the outcome was inactive.
Still for that read-out and setting: in the case of `CNC(=O)CSP(=S)(OC)OC` it was “inactive”.
As for `Oc1cc(Cl)ccc1Oc1ccc(Cl)cc1Cl`, the AC50 is 35.3 µM (active) and 26.9 µM (active) and 67 µM (active).
As to `Cc1cc(C)nc(NC(=O)NS(=O)(=O)c2ccccc2C(=O)OC2COC2)n1`, the outcome was inactive.
On the same count and under the same terms, under `COP(=S)(OC)Oc1ccc(SC)c(C)c1` stands “inactive”.
In the case of `COc1nn(CSP(=S)(OC)OC)c(=O)s1`, the molecule was called inactive.
As for `O=C(Nc1ccccc1)Nc1cnns1`, the concentration at half-maximal activity (AC50) is 90.8 µM (active).
Regarding `CCC(C)(NC(=O)c1cc(Cl)c(C)c(Cl)c1)C(=O)CCl` (stereo not given), the result was inactive.
Same read-out and setting: under `CCOc1nc(NC)nc(NC(=O)NS(=O)(=O)c2ccccc2C(=O)OC)n1` stands “inactive”.
The same measure, in the same setting: in the case of `C#CCN1C(=O)COc2cc(F)c(N3C(=O)C4=C(CCCC4)C3=O)cc21` it was “inactive”.
Consider `CCc1ccc(C(=O)NN(C(=O)c2cc(C)cc(C)c2)C(C)(C)C)cc1`, for which the AC50 was 43.6 µM (active).
For `CNC(=O)/C=C(\C)OP(=O)(OC)OC`, the molecule was called inactive.
Take `CCC(C)Nc1c([N+](=O)[O-])cc(C(C)(C)C)cc1[N+](=O)[O-]` (stereo not given): the concentration at half-maximal activity (AC50) is 64.9 µM (active).
With `N#Cc1c(Cl)c(Cl)c(Cl)c(C#N)c1Cl`, the AC50 is 0.452 µM (active).
Same read-out and setting: in the case of `[2H]C1([2H])[n+]2ccccc2-c2cccc[n+]2C1([2H])[2H]` it was 35.1 µM (active).
For `COC(=O)c1ccccc1CS(=O)(=O)NC(=O)Nc1nc(OC)cc(OC)n1`, the outcome was inactive.

Source of the values: PubChem BioAssay (EPA / NIEHS).
